Source: PubChem BioAssay AID588549 (Broad Institute, 2011)
Screen size: about 360,000 compounds; about 780 (0.22%) were called active. The list comes from a sample in which actives are over-represented; it also holds similar structures and randomly drawn compounds. Values without a mark were called inactive. Cut-off read from the data, not from the text of the source: active = inhibition above about 8.5% (passing the limit was not always enough); inconclusive = no clear call, values can overlap the other calls.

What follows are molecules tested on Mycobacterium tuberculosis FadD28 fatty-acid-AMP ligase (assay: inhibitors of FadD28 bisubstrate probe binding, primary screen, biochemical, fluorescence polarization, single point (AID 588549)). Conditions: at 12.5 µM, active compounds read high.
`Cn1c(=O)cc(SCC(=O)N2CCCC2)c2cc(Cl)ccc21` gave an inhibition of -4.85%.
With `COc1c(C)cc(C(=O)C2CCCN(S(=O)(=O)c3c(C)noc3C)C2)cc1C` (stereo not drawn) the inhibition was -0.846%.
For `Cc1ccc(N(Cc2ccc(C(=O)Nc3ccccc3C(=O)NCc3ccco3)cc2)S(C)(=O)=O)cc1C`, the inhibition was -1.65%.
With `O=C(O)C(c1ccccc1)N1C(=O)/C(=C\c2ccc(-c3cccc(Cl)c3)o2)SC1=S` (stereo not drawn) the inhibition was 13% (active).
In the case of `O=C1NC(=O)N(c2ccccc2)C(=O)/C1=C/c1ccc([N+](=O)[O-])s1`, the inhibition is reported as 25.4% (active).
`COc1cccc(/C=C2\SC(=N)N(c3ccc(F)cc3)C2=O)c1` showed an inhibition of -2.96%.
Molecule `COc1cccc(OCC(O)CNC(=O)c2oc3c(C)c(C)ccc3c2C)c1` (stereo not drawn) has an inhibition of -2.55%.
For `Cc1cccc(CN2CCN(C3CN(Cc4ccccc4)S(=O)(=O)C3)CC2)c1` (stereo not drawn), the inhibition was -1.16%.
In the case of `Cc1ccc(N2CCN(S(=O)(=O)N(C)C)CC2)cc1Cl`, the inhibition is reported as 0.0335%.
`COc1ccccc1NC(=O)CSc1nnc(Cn2nnc(-c3ccccc3)n2)n1-c1ccccc1` showed an inhibition of -2.49%.
`COc1cc(O)c2c(=O)c3c(O)c(O)ccc3oc2c1OC` was tested, and the inhibition was -0.783%.
Molecule `Cc1nn(C)c(Cl)c1CN1CCC(n2nccc2NC(=O)C2CCCC2)CC1` has an inhibition of 1.24%.
Molecule `CCOc1ccc(CCNC(=O)CN2C(=O)NC3(CCc4ccccc43)C2=O)cc1OCC` (stereo not drawn) has an inhibition of -4.62%.
In the case of `COc1cccc2c1C(=O)c1c(O)c3c(c(O)c1C2=O)CC(O)(C(C)=NNC(=O)c1ccc(Cl)c(Cl)c1)CC3OC1CC(N)C(O)C(C)O1` (stereo not drawn), the inhibition is reported as 59.5% (active).
`COc1ccc(/C=C/CN2CCCC(C(=O)c3cc(F)ccc3F)C2)cc1` (stereo not drawn) was tested, and the inhibition was -1.96%.
With `O=C(CN1C(=O)NC2(CCCC2)C1=O)NCC1CCCO1` (stereo not drawn) the inhibition was -1.47%.
`Oc1c(Cl)cc(Cl)c(Cl)c1Cc1c(O)c(Cl)cc(Cl)c1Cl` was tested, and the inhibition was 65.8% (active).
With `OCc1ccc(-c2ccccc2)c(-c2ccccc2)c1` the inhibition was -0.325%.
For `Cc1cc(-c2ccc(C)c(S(=O)(=O)Nc3ccc(S(N)(=O)=O)cc3)c2)on1`, the inhibition was 14.4% (active).
With `COc1cccc2c(O)cc(=O)n(C)c12` the inhibition was -3.24%.
`N#Cc1ccc(C(=O)OCC(=O)NC(=O)NC2CCCCC2)cc1` was tested, and the inhibition was -1.55%.
Work on `CC12CCC(=O)N1C(C(=O)Nc1ccc(F)c(F)c1F)CS2` (stereo not drawn) yielded an inhibition of -2.85%.
Work on `CCN(CC)C(CNC(=O)CSc1nnnn1-c1cccc(F)c1)c1ccco1` (stereo not drawn) yielded an inhibition of -0.979%.
`CC(=O)c1nn(-c2cccc(C(F)(F)F)c2)c(=O)[nH]c1=O` gave an inhibition of -2.32%.
`COc1ccccc1C(=O)NC(=S)NC12CC3CC(CC(C3)C1)C2` was tested, and the inhibition was -0.832%.
With `O=C(Cn1nnc(-c2ccccc2)n1)N/N=C/c1ccc(-c2ccc(Cl)cc2)o1` the inhibition was -1.53%.
`C[C@H]1CN([C@@H](C)CO)C(=O)c2cc(C3=CCCCC3)cnc2O[C@@H]1CN(C)C(=O)Cc1ccccc1` was tested, and the inhibition was -1.03%.
In the case of `Cc1ccc(NC(=O)CN2C(=O)NC(C)(c3ccc(Cl)cc3)C2=O)c(Br)c1` (stereo not drawn), the inhibition is reported as -1.17%.
`COC(=O)C1=C(C)N(C(C)c2ccccc2)C(=O)/C1=C\c1ccco1` (stereo not drawn) showed an inhibition of -2.87%.
`O=C(Cn1c2[n+](c3ccc(C(F)(F)F)cc31)CCCCC2)Nc1c(F)cccc1F` showed an inhibition of 4.18%.
For `COc1cccc(N2C(=O)NC(=O)/C(=C\c3ccc([N+](=O)[O-])s3)C2=O)c1`, the inhibition was 16.4% (active).
Work on `O=C(Nc1c2c(nn1-c1ccccc1)CS(=O)(=O)C2)C1CCCC1` yielded an inhibition of -0.538%.
`Cc1ccc(NC(=O)C(c2ccccc2)N2CCN(C(=O)c3ccco3)CC2)cc1` (stereo not drawn) was tested, and the inhibition was -0.809%.
With `O=S(=O)(Nc1ccc2nc(-c3ccco3)[nH]c2c1)c1ccccc1` the inhibition was -2.01%.
With `COc1ccc(C(=O)NCC2CCCCC2)cc1S(=O)(=O)N1CCCC1` the inhibition was -0.215%.
`CN(C)c1ccc(Nc2c3c4c(cccc4n(C)c2=O)C(=O)c2ccccc2-3)cc1` gave an inhibition of -0.49%.
In the case of `O=C(CSc1nc2ccccc2o1)N1CCN(c2ccc(Cl)cc2)CC1`, the inhibition is reported as 1.06%.
`O=C(Cn1ccc([N+](=O)[O-])n1)NCc1cccs1` showed an inhibition of -2.06%.
`COc1ccc(S(=O)(=O)NC(=O)C2(C)CCN2C(=O)COc2ccc(Cl)cc2)cc1` (stereo not drawn) was tested, and the inhibition was -5.43%.
Molecule `CC(C)CNC(=O)C(=O)NCC(c1ccc2c(c1)OCO2)N1CCOCC1` (stereo not drawn) has an inhibition of -1.64%.
Molecule `CC(C)C(NC(=O)c1c(F)cccc1F)C(=O)NNC(=O)c1ccccc1` (stereo not drawn) has an inhibition of -3.91%.
`Cc1nn(C(C)CC(=O)O)c(C)c1C` (stereo not drawn) gave an inhibition of -1.05%.
Molecule `Cc1ccccc1-c1csc(C(O)c2cccc(Cl)c2)n1` (stereo not drawn) has an inhibition of -5.7%.
